For orientation: inhibition means the change of the read-out against control, counted positive when it falls.

99 compounds from PubChem BioAssay AID504329 (Southern Research Specialized Biocontainment Screening …, 2011) can be followed below.

About 1,000 (0.29%) of roughly 340,000 compounds were called active. Rule as the data show it: inconclusive = inhibition above about 27% without an active follow-up result; inactive = below that. Not all results are given here. Entries with a potency or affinity are not part of this list.

This test is described as follows: NS1A inhibition, H1N1 influenza, cell based functional assay (AID 504329). The note with it: percent inhibition, at 12.5 µM, hits give high values.
Turning to `COc1ccc(Cl)cc1C(=O)NC1=NCCS1`, the inhibition is 3.24% (inactive). Regarding `N#Cc1ccc(Oc2ncccn2)cc1`, the inhibition is -1.76% (inactive).

Turning to `CC(=O)Nc1ccc(S(=O)(=O)N(C)CC(=O)OCC(=O)c2cc(C)n(-c3ccc4c(c3)OCO4)c2C)cc1`, the inhibition was 4.97% (inactive). For `COc1cc(/C=C2\SC(=O)N(Cc3ccc(F)cc3)C2=O)cc([N+](=O)[O-])c1O`, the inhibition was 26.1% (inactive). Regarding `COc1cc(/C=C2\SC(=O)N(c3ccc(Cl)cc3)C2=O)cc([N+](=O)[O-])c1O`, the inhibition was -5.87% (inactive).

`CCN(CC)c1ccc(NC(=O)c2ccc3c(c2)OCO3)cc1`: the inhibition is 21.3% (inactive).

As for `CCN(CC)c1ccc(C(=O)Nc2cccc(F)c2)cc1`, the inhibition is 0.06% (inactive). The value for `Cc1cc(C(=O)OCC(=O)Nc2ccccc2C)c(C)o1` was -4.72% (inactive); that for `Cc1c(N=c2scc(-c3ccccc3)n2C)c(=O)n(-c2ccccc2)n1C` was -5.38% (inactive); that for `Cc1c(N=C2C(=O)Nc3ccccc32)c(=O)n(-c2ccccc2)n1C` was 11% (inactive). `Cc1ccc(N2C(=O)CN(Cc3ccccc3)C2=S)cc1C`: the inhibition is -6.48% (inactive). As to `O=C(N/N=C/c1ccc(O)c([N+](=O)[O-])c1)c1ccncc1`, the inhibition was 13.6% (inactive). With `O=[N+]([O-])c1cc(/C=N\Nc2ccccn2)ccc1Cl`, the inhibition is -4.08% (inactive). On to `COc1ccc(CC(=O)Nc2cc(S(=O)(=O)N3CCOCC3)ccc2N2CCCC2)cc1OC`, for which the inhibition is 2.03% (inactive). Take `NC(=O)c1ccc(-c2c(-c3ccccc3)sc3ccccc23)cc1`: the inhibition is -3.51% (inactive). For `CCOC(=O)N1CCC(NC(=O)CCc2c(C)nc3c(c(C)nn3C(C)(C)C)c2C)CC1`, the inhibition is 0.25% (inactive). For `CNC(=S)NNc1nc(-c2ccccc2)c2cc(Cl)ccc2n1` the value was 8.4% (inactive); for `Nc1c(Cl)ncnc1N/N=C/c1cccc(O)c1`, 17.6% (inactive); for `COc1ccc(/C=N/Nc2ncnc(Cl)c2N)cc1OC`, -17% (inactive). Consider `Nc1c(Cl)ncnc1N/N=C/c1ccc(O)cc1`, for which the inhibition was -15.8% (inactive). The value for `Nc1c(Cl)ncnc1N/N=C/c1ccnc2ccccc12` was -0.57% (inactive); that for `COc1ccccc1/C=N/Nc1nccnc1Cl` was 4.08% (inactive); that for `COc1ccc(/C=N/Nc2nccnc2Cl)c(OC)c1` was -10.3% (inactive). Take `Cc1cccc(NC(=S)NCc2ccc(F)cc2)c1C`: the inhibition was -12.3% (inactive).

For `CN1CCN(c2ccc(CNC(=O)c3cc4ccccc4o3)cc2)CC1`, the inhibition was -11.5% (inactive). In the case of `CCOC(=O)N1CCN(S(=O)(=O)c2ccc(C(=O)Nc3sc4c(c3C(N)=O)CC(C)(C)NC4(C)C)cc2)CC1`, the inhibition was -1.86% (inactive).

Consider `O=C1NC(=Nc2ccccc2Br)SC1(CO)CO`, for which the inhibition was -3.43% (inactive). `COc1cccc(CNc2ccc(S(=O)(=O)Nc3nccs3)cc2)c1O`: the inhibition was -5.98% (inactive).

With `CC(=O)NC(CC(=O)O)c1ccccc1` (centres undefined), the inhibition was -5.66% (inactive).

Consider `O=C(c1cc(-c2ccc(Cl)cc2)nc2ccccc12)N1CCOCC1`, for which the inhibition was -19.9% (inactive). As to `COc1ccc(OC)c(C2=NS(=O)(=O)N(C)C(C(=O)NCc3ccco3)=C2)c1`, the inhibition was -7.9% (inactive). In the case of `COc1ccc(CN2CCN(c3ccccn3)CC2)cc1OCc1ccccc1`, the inhibition was 7.77% (inactive).

Regarding `O=C(c1cccc2ccccc12)N1CCN(c2ccc([N+](=O)[O-])c(NCc3ccco3)c2)CC1`, the inhibition is 7.93% (inactive). The value for `CC(=O)Nc1nnc(CCS(=O)(=O)c2ccc(C)cc2)s1` was -6.45% (inactive). The value for `CCSc1nnc(NC(=O)c2ccccc2)s1` was -12.7% (inactive); that for `CCc1nnc(NC(=O)c2cccc(C(=O)Nc3nnc(CC)s3)n2)s1` was -2.25% (inactive). Consider `CCc1nnc(NC(=O)c2cnccn2)s1`, for which the inhibition was -0.42% (inactive). For `Cc1ccc(S(=O)(=O)CCc2nnc(NC(=O)c3cnccn3)s2)cc1`, the inhibition is -1.91% (inactive).

As to `CCSc1nnc(NC(=O)c2cccnc2Cl)s1`, the inhibition is -1.92% (inactive). On to `Cc1ccc(CNC(=O)CN2C(=O)CSc3ccc(S(=O)(=O)N4CCCCC4)cc32)cc1`, for which the inhibition was 2.97% (inactive). On to `COC(=O)c1ccc(CNC(=O)c2coc3ccccc3c2=O)cc1`, for which the inhibition is -15.6% (inactive). For `O=C(COc1ccc(Cl)cc1)NC1CCSC1=O` (centres undefined) the value was -5.86% (inactive). Take `O=C1CC(NNc2nc3ccccc3s2)C(=O)N1c1ccccc1` (centres undefined): the inhibition is 2.74% (inactive).

Consider `O=C(COC(=O)C1CCC1)c1c[nH]c2ccccc12`, for which the inhibition is -3.9% (inactive).

Consider `CCn1c(=O)[nH]c2cc(C(=O)N3CCN(c4ccccc4)CC3)ccc2c1=O`, for which the inhibition was 5.52% (inactive). For `COc1cc2c(cc1OC)CN(c1nc(CN3CCOCC3)nc3sc4c(c13)CCCC4)CC2`, the inhibition is 4.39% (inactive). Turning to `O=C(NCC(c1ccco1)N1CCCCC1)c1ccc(S(=O)(=O)Nc2ccccc2)cc1` (centres undefined), the inhibition is -1.8% (inactive). For `COc1ccc(-n2ccnc(SCC(=O)NC3CCCCC3)c2=O)cc1` the value was -5.37% (inactive).

For the compound `CCc1cccc2sc(NC(=O)C3CC3)nc12`, the inhibition is -5.24% (inactive).

For `Nc1c(C=C2C=CC(=O)C=C2)c(=O)nc2snc(SCc3ccccc3)n12`, the inhibition was 11.3% (inactive). Take `C=CCOc1ccc(C(=O)c2ccccc2)c(OCC(=O)NC2(C#N)CCCC2)c1`: the inhibition was 5.71% (inactive).

Turning to `COc1ccc2nc3cccc(OC)c3nc2c1`, the inhibition was -1.33% (inactive). For `COc1cccc2nc3cc(C)c(C)cc3nc12`, the inhibition was 1.36% (inactive). As to `OC(CN1CCN(c2ccc(C(F)(F)F)cn2)CC1)c1ccccc1` (centres undefined), the inhibition is -15% (inactive). The value for `CC(C)(C)N(Cc1ccccc1)C(=O)COC(=O)c1ccc(S(=O)(=O)N2CCOCC2)cc1` was -2.6% (inactive); that for `COc1ccc(Nc2cc(C)c3ccccc3n2)cc1` was -1.04% (inactive). `COc1ccc(C(=O)N/N=C(\c2ccccc2)c2ccccn2)cc1`: the inhibition was 6.37% (inactive). Consider `COc1cc(C2C3=C(CCCC3=O)Nc3[nH]n(-c4ccccc4)c(=O)c32)ccc1OC(C)=O` (centres undefined), for which the inhibition was 2.7% (inactive).

On to `Cn1c(C(=O)NCCCN2CCCCC2)cc2sccc21`, for which the inhibition is 8.28% (inactive). Regarding `NCCCN1CCN(c2ccccc2)CC1`, the inhibition is 11.2% (inactive).

For `COc1ccc(N2CCN(CCC(N)=O)CC2)cc1`, the inhibition is -4.44% (inactive). On to `CC1CCN(CCCNC(=O)c2cc3sccc3n2C)CC1`, for which the inhibition was 4.97% (inactive). As to `CC1(C)NC(=O)N(CC(=O)OCC(=O)c2ccc(F)cc2)C1=O`, the inhibition is -8.13% (inactive).

`CCOc1ccccc1N1CC(C(=O)Nc2cc(S(C)(=O)=O)ccc2Cl)CC1=O` (centres undefined): the inhibition is -5.65% (inactive). As for `O=C(O)c1ccc(NCc2nc3ccccc3n2Cc2ccccc2)cc1`, the inhibition is 11.2% (inactive). As to `NNC(=O)c1sccc1OCc1ccc(Cl)cc1`, the inhibition was 0.97% (inactive). For `Cc1noc(C)c1S(=O)(=O)Nc1ccccc1N1CCOCC1` the value was 0.87% (inactive); for `O=C(CCNC(=O)c1ccc([N+](=O)[O-])cc1)Nc1nc2ccccc2[nH]1`, -0.35% (inactive); for `O=[N+]([O-])c1ccc(N=Nc2ccc(O)cc2O)cc1`, -9.68% (inactive). Regarding `O=S(=O)(Nc1ccc(N=Nc2ccc(O)c3ccccc23)cc1)c1ccccc1`, the inhibition is 5.24% (inactive). On to `O=C1ON=C(c2ccccc2)/C1=C/c1ccc(-c2ccccc2[N+](=O)[O-])o1`, for which the inhibition is -1.51% (inactive). With `COc1ccc(-c2ccc(/C=C3\C(=O)N(c4ccccc4)N=C3c3ccccc3)o2)c([N+](=O)[O-])c1`, the inhibition was 10.3% (inactive). With `CC(C)Cc1nnc(NC(=O)CCC(=O)NCc2ccccc2Cl)s1`, the inhibition is -2.08% (inactive). Consider `CC(=O)Nc1ccc2nc(NC(=O)COc3ccccc3Cl)sc2c1`, for which the inhibition was -0.9% (inactive).

As to `CN1CCN(c2ccc(NC(=O)Oc3ccccc3)cc2)CC1`, the inhibition was 17.8% (inactive).

Consider `COc1ccc(C(=O)Nc2ccc(N3CCN(C)CC3)cc2)cc1`, for which the inhibition was 1.09% (inactive).

As for `C=CC(=O)Nc1cccc(Oc2ccnc3[nH]ccc23)c1`, the inhibition is 19.9% (inactive). As to `CC(C)Oc1cccc(C(=O)Nc2ccc(N3CCN(C)CC3)cc2)c1`, the inhibition was -2.02% (inactive).

With `Cc1ccc(S(=O)(=O)N2CCN(C(=O)COC(=O)/C=C/c3ccccc3[N+](=O)[O-])CC2)c(C)c1`, the inhibition is 0.45% (inactive). Regarding `CC(NCC(=O)Nc1ccccc1C(=O)NC1CC1)c1cccs1` (centres undefined), the inhibition was -16.2% (inactive). Take `CCOC(=O)c1c(NC(=O)c2ccccc2)sc2c1CCc1ccccc1-2`: the inhibition was -10.9% (inactive).

For `COc1ccc(OC)c2c1C(=O)C(Cl)=C(Cl)C2=O`, the inhibition was 24.7% (inactive).

On to `COc1ccc2noc3c2c1C(=O)c1ccccc1-3`, for which the inhibition was 7.47% (inactive). `COCCN1C(=O)N[C@@H](c2ccccc2)[C@H](C(=O)OC)[C@H]1C`: the inhibition was -12.7% (inactive). `CC1(C)Oc2ccc3ccc(=O)oc3c2/C(=C/NNC(N)=O)C1=O`: the inhibition was -7.94% (inactive).

On to `CC1(C)Oc2ccc3ccc(=O)oc3c2C(/C=N/O)=C1Cl`, for which the inhibition is -10.3% (inactive).

As to `Cc1ccc(NC(=O)NNC(=O)CN2C(=O)COc3ccccc32)cc1`, the inhibition was -2.65% (inactive). Take `Cc1cccc(OC(=O)c2cccnc2)c1C`: the inhibition was -8.58% (inactive). As for `CC(C)c1nnc(NC(=O)C2CCCN(C(=O)Nc3ccc(F)cc3)C2)s1` (centres undefined), the inhibition was -2.41% (inactive). Regarding `CCOC(=O)C1CCN(C(=O)C2CCC(=O)N(Cc3cccc(C(F)(F)F)c3)C2)CC1` (centres undefined), the inhibition was 11.5% (inactive).

For the compound `CC(=O)NCCn1c(C)cc2ccccc21`, the inhibition was -2.59% (inactive). Consider `Cc1cc2ccccc2n1CCNC(=O)C(C)C`, for which the inhibition was 4.98% (inactive). On to `O=C(OCc1ccccc1F)c1cc([N+](=O)[O-])ccc1N1CCOCC1`, for which the inhibition is 12.7% (inactive). The value for `CC(C)C(=O)NC(c1ccccc1)c1cc([N+](=O)[O-])c2cccnc2c1O` (centres undefined) was 3.43% (inactive); that for `CC(C)C(=O)NC(c1cccs1)c1cc([N+](=O)[O-])c2cccnc2c1O` (centres undefined) was 7.53% (inactive). For `CCCC(=O)NC(c1ccco1)c1cc([N+](=O)[O-])c2cccnc2c1O` (centres undefined), the inhibition is 4.57% (inactive).

As for `CCC(=O)NC(c1ccc(C)cc1)c1cc([N+](=O)[O-])c2cccnc2c1O` (centres undefined), the inhibition was 27.3% (inactive). Take `CC(=O)NC(c1ccc(C)cc1)c1cc([N+](=O)[O-])c2cccnc2c1O` (centres undefined): the inhibition is 22% (inactive).

With `CCCC(=O)NC(c1cccs1)c1cc(Cl)c2cccnc2c1O` (centres undefined), the inhibition is -9.38% (inactive).
